Bioassay records from PubChem BioAssay.
Hits are enriched below; roughly 18% of the tested compounds scored in any of these assays.
TDP1 cell CPT – qHTS for Inhibitors of human tyrosyl-DNA phosphodiesterase 1 (TDP1): qHTS in cells in presence of CPT. chicken DT40 Tdp1-/-;hTDP1 cells + 20 nM CPT, ATP luminescence, 48 h. Potency, µM (top dose mostly 46.2 µM), without a hit: top-dose activity change, negative = growth inhibition, usual class: inhibitors. hit rate 12% among 420,000; further: nearly all actives have a fitted effect of over 55% in size
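Chicken DT40 Tdp1-/- cells complemented with human TDP1, 400 cells/well, exposed to compounds plus 20 nM camptothecin for at least 48 h at 37 C; viability read as ATP content by CellTiter-Glo luminescence.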
PLK1 PBD inh – qHTS for Inhibitors of PLK1-PDB (polo-like kinase 1 - polo-box domain): Primary Screen. Plk1 PBD binding of FITC phosphopeptide, fluorescence polarization. Serine/threonine-protein kinase PLK1 (Homo sapiens), P53350. hit rate 2.8% among 360,000. Potency, µM, for inactives: max response, negative = inhibition, most hits filed as inhibitors; further: series mostly up to about 57 µM; nearly all actives have a fitted effect of over 65% in size
TDP1 block – qHTS Assay for Inhibitors of Tyrosyl-DNA Phosphodiesterase (TDP1); Tyrosyl-DNA phosphodiesterase 1 (Homo sapiens), Q9NUW8; recombinant TDP1, AlphaScreen DNA substrate cleavage; Potency, µM (highest dose often 130 µM), without a hit: top-dose activity change, negative = inhibition, hits mostly inhibitors; hit rate 0.28% among 350,000; AID 485290, 2010; further: nearly all actives have a fitted effect of over 40% in size
Target sequence (Q9NUW8 whole entry, looked up): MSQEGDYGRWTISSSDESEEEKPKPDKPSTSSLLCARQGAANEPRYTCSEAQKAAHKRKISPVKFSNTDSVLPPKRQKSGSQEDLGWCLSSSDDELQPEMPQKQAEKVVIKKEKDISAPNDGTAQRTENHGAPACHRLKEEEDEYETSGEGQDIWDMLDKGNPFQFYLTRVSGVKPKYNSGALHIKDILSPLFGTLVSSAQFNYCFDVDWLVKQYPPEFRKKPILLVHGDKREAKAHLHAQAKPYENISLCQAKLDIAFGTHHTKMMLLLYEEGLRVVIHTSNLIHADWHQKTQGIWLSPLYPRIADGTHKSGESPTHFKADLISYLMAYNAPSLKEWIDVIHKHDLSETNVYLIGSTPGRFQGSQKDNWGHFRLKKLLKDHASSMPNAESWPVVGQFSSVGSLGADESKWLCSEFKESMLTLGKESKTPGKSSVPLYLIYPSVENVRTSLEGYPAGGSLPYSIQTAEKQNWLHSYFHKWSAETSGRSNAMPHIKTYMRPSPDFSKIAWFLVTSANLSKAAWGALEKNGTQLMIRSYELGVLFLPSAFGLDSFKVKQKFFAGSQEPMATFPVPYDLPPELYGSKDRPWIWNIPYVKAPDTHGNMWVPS
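Recombinant E. coli-expressed Tdp1 (1 nM) preincubated with compound 15 min at RT, then 5'-biotin/3'-phosphotyrosine-FITC DNA substrate (15 nM) added for 5 min. AlphaScreen beads (10 ug/ml) added, 10 min RT; tyrosine-FITC cleavage read as signal loss.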
KAT2A inh – qHTS Assay for Inhibitors of GCN5L2; GCN5L2 HAT assay, ThioGlo1 CoA-SH fluorescence; Potency, µM (doses to about 58.9 µM), without a hit: at the highest dose activity change, negative = inhibition, most hits filed as inhibitors; hit rate 0.21% among 390,000; AID 504327, 2011
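Preincubate 20nM GCN5L2 with compound 15 min, RT → add 50uM ThioGlo1 + 75uM H3(1-25) + 70uM acetyl-CoA → read fluorescence 0 and 20 min. Primary qHTS; fluorescent artifacts likely.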
TDP1 cell noCPT – qHTS for Inhibitors of human tyrosyl-DNA phosphodiesterase 1 (TDP1): qHTS in cells in absence of CPT | hit rate 15% among 420,000 | Potency, µM (titrated, usually from 46.2 µM), for the others: top-dose activity change, negative = growth inhibition, most hits filed as inhibitors | AID 686978, 2013 | DT40 Tdp1-/- hTDP1 cells, no CPT, ATP luminescence, 48 h; further: nearly all actives have a fitted effect of over 55% in size
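Camptothecin absent (DMSO only). Human TDP1-complemented DT40 knockout cells, 400 cells/well, 37 °C for minimum 48 hr; ATP measured via CellTiter-Glo, 30 min dark incubation, luminescence.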
VDR inh – Inhibitors of the vitamin D receptor (VDR): qHTS; VDR-SRC2-3 peptide fluorescence polarization, 2 h; Potency, µM, without a hit: max response, negative = inhibition, actives largely listed as inhibitors; hit rate 0.93% among 400,000; AID 504847, 2011
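VDR–SRC2-3 interaction, FP format. Cmpds 23 nl via pintool, brief spin, 2 h ambient incubation.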
* marks the source's active call; other numbers are inactive results; [ ] = dose if it differs, or a comment. The call rests on the fitted dose curve; in most records, active means well fitted curve in the direction sought with a large enough effect; inconclusive means small, poorly fitted or top-dose-only effect, or another doubt; inactive means no such curve, though single readings can be large; an effect the other way counts as inactive or inconclusive. On the % scale 0 is the no-effect control and ±100 the full control effect; potency means the concentration at half of the fitted maximal effect.

`CCN1CCN(S(=O)(=O)c2ccc(Cl)c(C(=O)Nc3ccccc3N3CCCCC3)c2)CC1` gave TDP1 cell CPT 16.4µM*, PLK1 PBD inh -0.2%, TDP1 block 4.4%, KAT2A inh -4.3%, TDP1 cell noCPT 25.9µM* and VDR inh -3.7%.
`CCN1/C(=C/C=C/c2oc3ccc(-c4ccccc4)cc3[n+]2CC)Oc2ccc(-c3ccccc3)cc21` gave TDP1 cell CPT 0.0073µM*, PLK1 PBD inh -110.0%, TDP1 block 0.0%, KAT2A inh -0.1%, TDP1 cell noCPT 0.0731µM* and VDR inh 23.0%.
Cn1c(CC(=O)Nc2ccccc2)c(Sc2ccccc2)c2ccccc21 was read as TDP1 cell CPT -13.3%, PLK1 PBD inh -8.3%, TDP1 block 0.0%, KAT2A inh -4.3%, TDP1 cell noCPT -0.5% and VDR inh 2.7%.
Nc1ncnc2c1nc(Sc1ccc(Cl)cc1)n2[C@H]1OC2COP(=O)(O)O[C@@H]2C1O (some centres undefined) was read as KAT2A inh 0.0% and VDR inh -1.0%.
CCCN1CCN(c2ncnc3sc(C(=O)Nc4ccc(N(CC)CC)cc4C)c(C)c23)CC1 was read as TDP1 cell CPT 23.1µM*, TDP1 block 11.2%, KAT2A inh 22.5%, TDP1 cell noCPT 14.6µM* and VDR inh 21.1%.
Cc1nc2ccccc2nc1-c1csc(-c2ccccc2)n1 was read as TDP1 cell CPT 12.6µM* and TDP1 cell noCPT 11.2µM*.
COc1ccc(CNC(=O)CN2CCC(NC(=O)c3ccccc3C)CC2)cc1 was read as TDP1 cell CPT -3.6%, PLK1 PBD inh -4.7%, KAT2A inh 0.3%, TDP1 cell noCPT 0.0% and VDR inh -5.9%.
For Cc1ccc(CCNC(=O)C2CC(c3cc(C(F)(F)F)cc(C(F)(F)F)c3)=NO2)cc1 (centres undefined) the results were TDP1 cell CPT inconclusive, PLK1 PBD inh -3.8%, TDP1 block 1.2%, KAT2A inh -1.7%, TDP1 cell noCPT inconclusive and VDR inh 6.2%.
Screening CC(=O)c1ccc(-c2cc(F)cc3c2OC(CNC(=O)Cc2cn4ccsc4n2)C3)s1 (centres undefined) returned TDP1 cell CPT 2.0%[9.04 µM] and TDP1 cell noCPT -23.0%.
`COc1ccccc1-c1ccc2c(c1)C(C)(Cc1cccc(C#N)c1)C(=O)N2` (centres undefined) gave TDP1 cell CPT 20.6µM*, PLK1 PBD inh -8.9% and TDP1 cell noCPT 16.4µM*.
For COc1ccc2oc(=O)cc(CN3CCN(Cc4ccccc4)CC3)c2c1 the results were TDP1 cell CPT inconclusive, PLK1 PBD inh -7.3%, TDP1 block 0.0%, KAT2A inh 0.5%, TDP1 cell noCPT inconclusive and VDR inh 2.8%.
For c1cc2c(c(NCc3ccncc3)c1)CCCC2 the results were TDP1 cell CPT 11.6µM*, PLK1 PBD inh -25.9%, TDP1 block 9.4%, KAT2A inh -0.5%, TDP1 cell noCPT 11.6µM* and VDR inh -0.2%.
For CCOC(=O)c1c(-c2cccs2)csc1NC(=O)CN1CC(C)OC(C)C1 (centres undefined) the results were TDP1 cell CPT 25.9µM*, PLK1 PBD inh -9.7%, TDP1 block -4.5%, KAT2A inh -9.0%, TDP1 cell noCPT 23.1µM* and VDR inh -5.9%.
`C/C(=N\Nc1ccccn1)c1ccc(S(=O)(=O)NCc2ccco2)cc1` gave TDP1 cell CPT -19.4%, PLK1 PBD inh -15.4%, TDP1 block 7.1%, KAT2A inh -2.8%, TDP1 cell noCPT inconclusive and VDR inh -10.2%.
